Reference: PubChem BioAssay (Tox21)
Results filed as inconclusive are left out. Calls of active or inactive are those of the source. The call rests on the fitted dose curve; in most records, active means well fitted curve in the direction sought with a large enough effect in the repeat runs; inconclusive means weak or mixed curves; inactive means no such curve, though single readings can be large; an effect the other way counts as inactive or inconclusive.

Key:
[1] = A CellTox Green Cytotoxicity Assay to monitor cytotoxicity in HEK293 cells - 32 hour (AID 1224881); further: nearly all actives have a fitted effect of over 40% in size
Summary of the method: (§1)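 Fluorescence intensity, read at 0, 8, 16, 24, 32 and 40 h of compound treatment, reflected dye binding to DNA of dead HEK293 cells; compounds (23 nL, DMSO) were added 5 h after plating cells with reagent.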

[2] = A CellTox Green Cytotoxicity Assay to monitor cytotoxicity in HepG2 cells - 0 hour (AID 1224882); further: nearly all actives have a fitted effect of over 35% in size
Summary of the method: (§2)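 Using 1536-well format, dye-containing HepG2 suspension was seeded, allowed 5 h at 37 C/5% CO2, dosed by pintool with compounds, positive and negative controls, and imaged for fluorescence across 40 h.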

[3] = A CellTox Green Cytotoxicity Assay to monitor cytotoxicity in HepG2 cells - 32 hour (AID 1224883); further: nearly all actives have a fitted effect of over 50% in size
Summary of the method: as §2

[4] = A CellTox Green Cytotoxicity Assay to monitor cytotoxicity in HEK293 cells - 8 hour (AID 1224884); further: nearly all actives have a fitted effect of over 35% in size
Summary of the method: as §1

[5] = qHTS RealTime-Glo MT Cell Viability Assay in HepG2 cells - 16 hour (AID 1224885); further: nearly all actives have a fitted effect of over 50% in size
Summary of the method: (§3)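 Cell number in HepG2 cultures estimated from NanoLuc luminescence generated by metabolic reduction of a prosubstrate by living cells. The homogeneous, nonlytic format allowed repeated reads at 0, 8, 16, 24, 32 and 40 h of compound exposure.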

[6] = qHTS RealTime-Glo MT Cell Viability Assay in HEK293 cells - 24 hour (AID 1224886); further: nearly all actives have a fitted effect of over 50% in size; further: potency means the concentration at half of the fitted maximal effect; on activity change, negative = cytotoxicity: top concentration of the series differs between compounds
Summary of the method: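 Homogeneous bioluminescent viability format in HEK293 cells (600 cells/well). Following 5 h at 37 C/5% CO2, 23 nL compound was pintooled; the signal was measured repeatedly during 40 h incubation.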

[7] = qHTS RealTime-Glo MT Cell Viability Assay in HEK293 cells - 8 hour (AID 1224887); further: nearly all actives have a fitted effect of over 50% in size; further: potency means the concentration at half of the fitted maximal effect; on activity change, negative = cytotoxicity: top concentration of the series differs between compounds
Summary of the method: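 Viable HEK293 cells reduce a cell-permeant prosubstrate; the product diffuses out and is consumed by NanoLuc in the medium to give light. Compounds went in after a 5 h incubation and plates were read over the treatment course.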

[8] = A CellTox Green Cytotoxicity Assay to monitor cytotoxicity in HEK293 cells - 16 hour (AID 1224888); further: nearly all actives have a fitted effect of over 35% in size
Summary of the method: as §1

[9] = qHTS RealTime-Glo MT Cell Viability Assay in HepG2 cells - 0 hour (AID 1224889); further: nearly all actives have a fitted effect of over 50% in size
Summary of the method: as §3

[10] = A CellTox Green Cytotoxicity Assay to monitor cytotoxicity in HepG2 cells - 8 hour (AID 1224890); further: nearly all actives have a fitted effect of over 45% in size
Summary of the method: as §2
On the % scale 0 is the no-effect control and ±100 the full control effect.

CC(O)CCl (stereo unspecified)
inactive: Potency [1] | outcome [2] | Potency [3] | Potency [4] | Potency [5] | Potency [6] | Potency [7] | Potency [8] | outcome [9]

CN1COCN(Cc2cnc(Cl)s2)/C1=N\[N+](=O)[O-]
inactive: Potency [1] | outcome [2] | Potency [3] | Potency [4] | Potency [5] | Potency [6] | Potency [7] | Potency [8] | outcome [9] | Potency [10]

CCCOC(=O)Cc1ccc(OCC(=O)N(CC)CC)c(OC)c1
inactive: Potency [1] | outcome [2] | Potency [3] | Potency [4] | Potency [5] | Potency [6] | Potency [7] | Potency [8] | outcome [9] | Potency [10]

COc1ccc(CN2CCNCC2)c(OC)c1OC
inactive: Potency [1] | outcome [2] | Potency [3] | Potency [4] | Potency [5] | Potency [6] | Potency [7] | Potency [8] | outcome [9] | Potency [10]

CC(=O)OCC1=C(C(=O)O)N2C(=O)[C@@H](N)[C@H]2SC1
inactive: cytotoxicity increase [1] -3.48% [at 15.8 µM] | cytotoxicity [2] -8.52% [at 15.8 µM] | cytotoxicity increase [3] 0.0293% [at 15.8 µM] | cytotoxicity increase [4] -3.34% [at 15.8 µM] | activity change, negative = cytotoxic [5] 0.0339% [at 15.8 µM] | activity change, negative = cytotoxicity [6] 11.4% [at 15.8 µM] | activity change, negative = cytotoxicity [7] -14.1% [at 15.8 µM] | activity change [8] 2.87% [at 15.8 µM, hits give high values] | activity change, negative = cytotoxicity [9] -5.45% [at 15.8 µM] | cytotoxicity increase [10] 1.96% [at 15.8 µM]

O=P(O)(O)c1ccccc1
inactive: Potency [1] | outcome [2] | Potency [3] | Potency [4] | Potency [5] | Potency [6] | Potency [7] | Potency [8] | outcome [9] | Potency [10]

C#CC(C)(C)O
inactive: Potency [1] | outcome [2] | Potency [3] | Potency [4] | Potency [5] | Potency [6] | Potency [7] | Potency [8]

C=CC1(C)OC(=O)N(c2cc(Cl)cc(Cl)c2)C1=O (stereo unspecified)
inactive: Potency [1] | outcome [2] | Potency [3] | Potency [4] | Potency [5] | Potency [6] | Potency [7] | Potency [8]

CCCCCCC(=O)CCCCCC/C=C/C[C@@H](O)[C@H](O)[C@@](N)(CO)C(=O)O
inactive: cytotoxicity increase [1] -8.63% [at 15.8 µM] | cytotoxicity [2] -17.7% [at 15.8 µM] | cytotoxicity increase [3] -23.6% [at 15.8 µM] | cytotoxicity increase [4] -3.97% [at 15.8 µM] | activity change, negative = cytotoxic [5] 1.68% [at 15.8 µM] | activity change, negative = cytotoxicity [6] -0.165% [at 15.8 µM] | activity change, negative = cytotoxicity [7] -1.55% [at 15.8 µM] | activity change [8] -6.94% [at 15.8 µM, hits give high values] | activity change, negative = cytotoxicity [9] 3.64% [at 15.8 µM]

CNC(=O)NC(O)C(Cl)(Cl)Cl (stereo unspecified)
inactive: Potency [1] | outcome [2] | Potency [3] | Potency [4] | Potency [5] | Potency [6] | Potency [7] | Potency [8] | outcome [9]

CC[C@H](N)c1ccccc1
inactive: Potency [1] | outcome [2] | Potency [3] | Potency [4] | Potency [5] | Potency [6] | Potency [7] | Potency [8]

CC(C)(C)C(=O)C(Cl)Cl
inactive: Potency [1] | outcome [2] | Potency [3] | Potency [4] | Potency [5] | Potency [6] | Potency [7] | Potency [8]

Oc1ccc2c3c1O[C@H]1[C@@H](O)C=C[C@H]4[C@@H](C2)NCC[C@@]341
inactive: Potency [1] | outcome [2] | Potency [3] | Potency [4] | Potency [5] | Potency [6] | Potency [7] | Potency [8] | outcome [9] | Potency [10]

CCc1ccc(C2CCNCC2)cc1
inactive: Potency [1] | outcome [2] | Potency [3] | Potency [4] | Potency [5] | Potency [6] | Potency [7] | Potency [8]

Cc1ccc(S(=O)(=O)N[C@@H](CCCCN)C(=O)CCl)cc1
inactive: Potency [1] | outcome [2] | Potency [3] | Potency [4] | Potency [5] | Potency [6] | Potency [7] | Potency [8] | outcome [9] | Potency [10]

CC(C)[N+](C)(CCC(C(N)=O)(c1ccccc1)c1ccccc1)C(C)C
inactive: Potency [1] | outcome [2] | Potency [3] | Potency [4] | Potency [5] | Potency [6] | Potency [7] | Potency [8] | outcome [9]

O=C(Cl)CCl
inactive: Potency [1] | outcome [2] | Potency [3] | Potency [4] | Potency [5] | Potency [6] | Potency [7] | Potency [8] | outcome [9] | Potency [10]

O=C(Cl)C(Cl)(Cl)Cl
inactive: Potency [1] | outcome [2] | Potency [3] | Potency [4] | Potency [5] | Potency [6] | Potency [7] | Potency [8] | outcome [9] | Potency [10]

COP(=O)(O)OC
inactive: Potency [1] | outcome [2] | Potency [3] | Potency [4] | Potency [5] | Potency [6] | Potency [7] | Potency [8]

N#CN
inactive: Potency [1] | outcome [2] | Potency [3] | Potency [4] | Potency [5] | Potency [6] | Potency [7] | Potency [8] | outcome [9] | Potency [10]

C[C@H]1CCCC(=O)CCC/C=C/c2cc(O)cc(O)c2C(=O)O1
active: Potency [6] 33.4 µM | Potency [7] 42.1 µM
inactive: Potency [1] | outcome [2] | Potency [3] | Potency [4] | Potency [5] | Potency [8] | outcome [9]

COP(=O)(OC)O/C(C)=C/C(=O)N(C)C
inactive: Potency [1] | outcome [2] | Potency [3] | Potency [4] | Potency [5] | Potency [6] | Potency [7] | Potency [8] | outcome [9] | Potency [10]

O=c1[nH]c2ccccc2n1C1CCNCC1
inactive: Potency [1] | outcome [2] | Potency [3] | Potency [4] | Potency [5] | Potency [6] | Potency [7] | Potency [8] | outcome [9] | Potency [10]

N[C@@H]1C[C@H]1c1ccccc1
inactive: Potency [1] | outcome [2] | Potency [3] | Potency [4] | Potency [5] | Potency [6] | Potency [7] | Potency [8] | outcome [9]

c1cncc([C@@H]2CCCCN2)c1
inactive: Potency [1] | outcome [2] | Potency [3] | Potency [4] | Potency [5] | Potency [6] | Potency [7] | Potency [8] | outcome [9]

O=C(Cl)OCc1ccccc1
inactive: Potency [1] | outcome [2] | Potency [3] | Potency [4] | Potency [5] | Potency [6] | Potency [7] | Potency [8] | outcome [9] | Potency [10]
